# According to the supplement of paper PMC6555819:
# Key:
# Experiment in all cases: PBM binding z-score (relative to random genomic background probes); higher = stronger binding; sequences stand for … in GC…GCGATTGACAGCGTAGAATGAAGG
# [1] = system: RARb homodimer (NR concentration 270 nM)
# How it was run: (§1)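 Binding buffer was PBS pH 7.4 with 2% milk, 0.02% Triton X-100, 1 mM DTT, 0.2 mg/mL BSA and 0.4 mg/ml salmon testes DNA. In it, ligand-free nuclear receptor dimers were incubated 1 h on custom Agilent 4×180K protein-binding microarrays carrying double-stranded probes. Antibodies against each partner (one per run) detected binding, and z-scores were calculated against random background probes after regression normalization of scanned fluorescence.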
# [2] = system: RARg:RXRa (NR concentration 270 nM, RXRa partner concentration 90 nM)
# How it was run: as §1
# [3] = system: RARg homodimer (NR concentration 270 nM)
# How it was run: as §1
# [4] = system: RXRa DBDmut IVT, anti-RXR (DBD mutation: RXRa K156A/R161A, NR concentration 90 nM)
# How it was run: as §1
# [5] = system: RXRa homodimer (NR concentration 180 nM)
# How it was run: as §1
# [6] = system: THRa:RXRa (NR concentration 90 nM, RXRa partner concentration 90 nM)
# How it was run: as §1
# [7] = system: THRa homodimer (NR concentration 90 nM)
# How it was run: as §1
# [8] = system: VDR:RXRa (NR concentration 270 nM, RXRa partner concentration 90 nM)
# How it was run: as §1
# [9] = system: VDR homodimer (NR concentration 270 nM)
# How it was run: as §1
Sequence,PBM binding z-score [1],PBM binding z-score [2],PBM binding z-score [3],PBM binding z-score [4],PBM binding z-score [5],PBM binding z-score [6],PBM binding z-score [7],PBM binding z-score [8],PBM binding z-score [9]
CGTCCAAGGTCAATGCTAGGTCAGTGATAGCATT,5.15,7.48,6.91,3.87,5.32,4.38,3.02,4.92,3.54
CCTATTAGTCGACCATAAGGGCAACCGAAGCTCG,1.55,0.761,0.875,0.45,0.505,1.33,0.896,0.145,0.533
ATCGAAAGGTCGAAGGTGAGTAAACCCACCCGAA,2.45,4.43,3.92,1.23,4.9,2.15,0.0401,2.84,1.17
TCTTGTAGATCAACAGGATGTTAAGAAAGATCGA,-0.63,0.136,0.033,0.72,0.385,-0.148,-0.851,0.149,-0.332
CAAACTAGGTCACAGGTCAAAGTCGAGCCAACCA,4.27,5.97,5.55,2.31,6.18,3.97,2.07,4.33,2.12
GGAACGAGGGCAGAGTTGATAGCATCTGTCGACG,0.448,0.934,1.12,1.49,0.588,0.324,-0.629,0.0819,0.314
CCTACTGGGCCACAGGTCATTGATTCCAATGCTC,2.48,2.14,1.94,0.14,2.23,1.54,0.651,1.99,1.13
GATACAGGGTCAGCTAGACGCCAGAGTATGGAAA,2.32,4.41,4.12,0.957,4.21,2.43,0.221,2.29,0.722
TATACACGGTCAAAGGCCAGAGTACGAATGTCGA,2.33,2.53,2.87,0.0328,1.45,0.581,-0.253,0.598,0.761
TCTTGTAGATCAGTAGGTTAAGAAAGCTGGCCAA,0.381,-0.0974,-0.231,0.997,0.365,0.204,0.0296,0.673,0.104
GCTATTAGTTGAAAGGGCACCCGAATGATTCTCG,1.78,1.18,1.03,1.06,1.43,0.64,0.229,0.313,0.843
ATCTCTGGGTAAAGTTCAGTGAAAGATCGATAGA,2.68,2.19,2.4,1.43,1.57,1.11,0.412,1.64,1.62
AGTCAAAGTTCACTAGGTAAGGTAAGATTCAGCT,3.88,4.78,6.02,4.18,3.95,2.51,1.03,3.96,3.36
ATATGTAGGTTAGCTGGGGTTATTCAGACTAGGC,1.42,1.54,0.961,0.972,2.43,4.32,1.11,3.2,1.65
AGAACGAGGGCACGCTGAGTTGATAGTAGAGTAG,1.25,1.99,2.41,2.07,1.34,1.9,0.0891,2.38,1.95
ATCTCTAGGAAACCAAGTTCAGTGAATGCCGAAC,1.32,0.329,0.454,0.614,0.323,0.46,0.191,1.49,2.72
CGTGAAAGTTCAAGGTAACGTAACAGAAAGCAGC,3.23,5.05,5.85,4.44,4.04,3.07,0.878,3.81,3.01
AACTCTAGGTAACAAGTTCAGTGAAAGAGAGGAC,1.66,1.03,1.2,1.13,0.731,1.4,0.448,1.61,2.39
ATATGTAGGTTAAGGGTCATTCATGTTGGTTCGC,4.2,4.74,3.5,2.3,6.14,3.43,1.52,5.08,4.27
CGTACTGGGCCACGAAAGGTCATTGATTCAGTGA,4.58,4.97,4.48,0.97,5.18,3.83,1.09,4.47,2.78
ACTAGTTGGTCAGCTGCGGTCACACACAATTCGG,2.82,1.23,1.87,0.356,0.636,2.65,0.969,0.586,0.532
CCTCGGAGGAAAACAGGAGGTCAGAGCTGCCAGA,2.81,1.32,1.3,-0.428,1.63,2.06,0.595,1.28,0.405
TAGCCTAGGTCATTCGGCCAGTATAGTACGCATC,3.12,3.81,4.13,1.7,2.52,2.66,0.61,2.24,1.6
GCTGCTAGGTCAACTGGTGGTCAGCTAAAGCTCG,3.61,5.52,5.36,1.53,2.88,3.02,0.794,1.64,0.0223
CGAACTAGGTCATCCAGTACAGTGAATACATTGA,3.05,3.9,4.84,2.61,2.78,3.04,1.43,5.08,2.24
TCGAGTAGGTTAGGGGCATTCACAATGGCGTCGA,0.776,0.234,0.502,0.518,0.424,1.06,0.276,0.522,1.04

Sequence,PBM binding z-score [1],PBM binding z-score [2],PBM binding z-score [3],PBM binding z-score [4],PBM binding z-score [5],PBM binding z-score [6],PBM binding z-score [7],PBM binding z-score [8],PBM binding z-score [9]
ATCTCTGGGTAACAAGTTCAGTGAAAGAGAGGAC,1.8,1.39,1.59,0.883,0.958,1.21,1.06,2.8,2.71
CATCCAAGGTCATAGGAGGTCAGTGAAGACAGAT,5.07,7.02,7.22,3.91,7.03,5.14,3.35,6.74,5.28
ATATGTAGGTTTTCGGGTCATTCAGTTTGCGCAT,2.88,2.43,1.72,1.88,3.57,3.89,4.22,5.07,4.55
TCTAGTTGGTCAAAGGTCACCCACTCGAAATGCG,5.15,7.19,6.47,1.86,8.17,3.7,1.8,5.09,2.58
CCTACTGGGACATCAGGTCATTGATATCAACGTT,2.48,1.91,1.87,0.77,1.54,3.23,3.41,1.99,2.42
TAGCCTAGGTCAGATCGGGCCAGTATACGCTATA,2.17,2.61,3.1,-0.634,1.44,4.09,0.0638,0.518,-0.176
GCAGATAGGTGAAACGCAGGTAACTCAGGGTGGC,0.000492,0.873,0.288,-0.635,0.592,1.32,-0.559,-0.534,-0.593
ACAGACAGGTGATGAAGATAACTCAGGCTATCAT,0.036,0.0914,0.567,-0.415,0.164,0.061,-0.111,-0.422,-0.302
ACAGACAGGTGAGGAAGGTAACTCAGGCTATCAT,0.672,0.425,0.577,-0.639,0.267,0.957,0.208,0.159,-0.55
ATCTCTAGGTAAGACTCAGTTCAGGGAAGAACGC,0.949,0.767,0.451,0.408,0.569,1.12,0.955,1.06,1.72
CGTCCAATGTCAATGCTAGGTCAGTGAAAGCATT,2.73,3.07,1.98,0.448,0.676,2.23,0.915,0.803,0.181
GGAACGAGGGCATTCGAGTCGATAGCATGGCGAT,0.222,1.01,1.35,3.2,0.622,2.5,-0.885,1.99,1.87
CATACTAGGTCACGAAAGGTCAAAGTCGAATGAC,5.99,7.94,8.68,2.83,8.69,5.16,2.91,6.92,4.71
TCATATAGGTAAACGGGTGAAAGTCCGTAAGTTA,0.485,0.423,0.128,1.05,1.03,0.421,-0.157,1.16,0.053
AGAACGAGGGCACGCTCAGTTGATAGCAGAGTAG,1.02,1.9,2.25,1.94,1.28,1.82,-0.0296,1.4,0.752
CAAGCTAGGTCAAGGTCAAAGTCGGTTTGTGCCA,4.92,6.04,6.71,2.89,5.73,4.39,3.51,5.24,4.44
CGTCAAAGTTCAAGGAAACGTAACAGAAAGCAGC,3.35,4.85,5.68,4.06,3.84,1.49,-0.29,3.29,2.61
ATCGAAAGGTCGACGAGGTGATTATACACCGTTT,2.78,4.21,3.9,1.34,4.35,3.58,0.498,5.76,1.54
GGAACGAGGGCATTCGAGTTGATAGTATGGCGAT,0.948,1.22,1.61,3.39,0.99,3.38,0.0512,4.13,3.37
GCAGACAGGTGAATCGCAGGTAACTCAGGGTGGC,0.0663,0.806,0.164,-0.612,0.449,1.31,-0.285,-0.428,-0.754
CCGACTGGGGCAAAGATTACCATACTCAGTACGA,-0.379,0.0799,0.405,0.314,-0.0917,-0.407,-0.518,-0.618,-0.37
CCTGCTAGGTCAATGGTCACCTAAAGCAGCTCGC,3.18,3.72,4.05,2.07,2.43,2.78,1.32,1.45,0.427
ACAGACAGGTGAGTCAAGGTAACTCAGCTGGACG,0.0236,0.322,0.586,-0.585,0.518,3.73,0.299,-0.187,-0.203
CCTAGTTGGTCAGGAGGTCACCCACCGGATATGA,4.11,4.91,4.4,-0.0796,4.2,3.47,2.51,3.66,2.4
TAGCCTAGGTCATGGGCAAGTATACCACGCGAAC,3.17,4.22,4.58,0.0807,3.44,3.34,1.26,2.13,0.341
CCAGACAGGCGAGAAGGTAACTCAGCCTCGATTA,-0.738,-0.546,-0.427,-0.382,-0.473,-0.499,-0.402,-0.665,-0.366
